Most compounds without a hit are left out; they make up all but 1.6% or so of the library.
ABCB6 inh 2: human ABCB6 transporter inhibition; Q9NP58; K562-ABCB6 porphyrin accumulation, flow cytometry, 1 h; hits give low values; fluorescence ratio to DMSO, % at 10 µM; 360,000 tested, 0.19% active; AID 602162;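 active = fluorescence ratio to DMSO below 75%, the collection mean minus 3 SD; inconclusive = too few cells collected in the well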;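 also: signal is porphyrin accumulated inside mitochondria; 100% equals median channel fluorescence of DMSO control wells; lower ratio means ABCB6 inhibition with less porphyrin fluorescence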
RAD54 inh: RAD54 (human) branch migration inhibition; 360,000 tested, 0.14% active; AID 602329; RAD54 Holliday junction branch migration, FAM/BHQ fluorescence; Q92698; inhibition, % at 10.4 µM;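 active = mean normalized replicate activity at least 40 and at least half of replicates scoring 40 or more; inconclusive = only one of the two criteria met; inactive = mean below 40 and under half of replicates reaching 40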;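 also: 0% = median of neutral control wells and 100% = median of positive control wells; inhibitors cause a drop in the FAM fluorescence signal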
Target sequence (Q92698 whole entry, looked up): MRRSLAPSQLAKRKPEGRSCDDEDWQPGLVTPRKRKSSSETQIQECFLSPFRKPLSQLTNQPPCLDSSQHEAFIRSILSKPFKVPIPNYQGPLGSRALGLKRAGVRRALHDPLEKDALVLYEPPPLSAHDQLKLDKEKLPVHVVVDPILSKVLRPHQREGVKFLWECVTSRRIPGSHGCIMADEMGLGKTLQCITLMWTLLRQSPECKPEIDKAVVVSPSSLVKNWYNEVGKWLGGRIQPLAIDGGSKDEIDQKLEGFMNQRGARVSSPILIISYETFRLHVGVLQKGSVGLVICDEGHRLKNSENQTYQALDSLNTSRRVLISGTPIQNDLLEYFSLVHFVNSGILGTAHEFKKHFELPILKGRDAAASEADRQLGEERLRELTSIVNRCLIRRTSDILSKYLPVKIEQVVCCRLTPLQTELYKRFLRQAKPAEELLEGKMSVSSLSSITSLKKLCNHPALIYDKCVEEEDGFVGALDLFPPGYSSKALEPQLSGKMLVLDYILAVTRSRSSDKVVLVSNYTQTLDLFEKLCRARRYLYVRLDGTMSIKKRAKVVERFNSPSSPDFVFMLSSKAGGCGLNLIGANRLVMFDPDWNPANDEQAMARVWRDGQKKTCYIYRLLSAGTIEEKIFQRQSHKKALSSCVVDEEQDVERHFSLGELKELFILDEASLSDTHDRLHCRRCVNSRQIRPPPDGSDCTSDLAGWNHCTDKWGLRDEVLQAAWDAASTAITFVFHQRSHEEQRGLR
Vif inh: HIV Vif inhibition | AID 602346 | inhibition, % at 7.49 µM | HEK293T cells, Vif self-association by quenched fluorescence, imaging, 24 h | 340,000 tested, 0.35% active; in the data active = inhibition above about 50%, passing the limit was not always enough; inconclusive = no clear call, values can overlap the other calls; inactive = below about 31%
N-glyco inh: blocks N-linked glycosylation in D54 reporter cells | D54 ERlucT glycosylation luciferase reporter, 24 h; percent of 100 nM tunicamycin response | reporter increase, % at 12.5 µM | 360,000 tested, 0.23% active;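 active = mean luciferase reporter signal, scaled so untreated is 0 and the glycosylation-blocking control 100, at or above a set limit in every replicate; inconclusive = mean reaches the limit but not every replicate does; inactive = mean below the limit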;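 also: luciferase carries N-glycosylation sites so blocking glycosylation raises the light; 0% = median of neutral control wells and 100% = median of 100 nM tunicamycin wells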
Myeloid diff 2: compounds promoting myeloid differentiation; calls only at 10 µM; ER-HoxA9 myeloid progenitors, lysozyme-GFP differentiation, flow cytometry; AID 624256; 360,000 tested, 1% active;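 active = normalized GFP-positive differentiation at or above the plate's own cutoff, the solvent-only control mean plus 3 SD; inconclusive = no clear call, values can overlap the other calls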;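 also: cells exposed to compound for four days before flow analysis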
Rad54 DNA ctr: DNA binding artifact in Rad54 counter-screen | AC50, µM (doses to about 35 µM), without a hit: at the highest dose activity change, negative = DNA binding | AID 651673 | shares compounds with RAD54 inh | Acridine orange-DNA displacement, fluorescence polarization, 20 min | 460 tested, 8% active;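 active = signal drop giving an AC50 within twice the top valid tested concentration of each sample, actives reach about 35 µM in these data; inactive = activity opposite to expected, plus the rest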;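 also: polarization loss reports compound binding to salmon sperm DNA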
An asterisk follows results filed as active.

`O=[N+]([O-])c1ccc(Nc2ccccc2)c2nonc12` gave ABCB6 inh 2 99, RAD54 inh -18, Vif inh -21, N-glyco inh -1 and Myeloid diff 2 inactive.
For CCOc1ccc(/C=C(\C#N)C(=O)Nc2cccnc2)cc1 the results were ABCB6 inh 2 122, RAD54 inh -7, Vif inh -2, N-glyco inh 5 and Myeloid diff 2 inactive.
`O=[N+]([O-])c1ccccc1C=NNc1ccccc1` gave ABCB6 inh 2 101, RAD54 inh -16, Vif inh -4, N-glyco inh -8 and Myeloid diff 2 inactive.
Screening O=C(COC(=O)c1ccc(O)cc1)Nc1cc(C(F)(F)F)ccc1Cl returned ABCB6 inh 2 100, Vif inh -2, N-glyco inh -1 and Myeloid diff 2 inactive.
For C[C@@H]1CCCCO[C@@H](CN(C)C(=O)Nc2ccc3c(c2)OCO3)[C@H](C)CN([C@H](C)CO)C(=O)c2cc(NC(=O)NC3CCCCC3)ccc2O1 the results were RAD54 inh 13.
For Oc1ccccc1-c1nc(NCCN2CCOCC2)c2ccccc2n1 the results were ABCB6 inh 2 94, RAD54 inh inconclusive, Vif inh -5, N-glyco inh 4, Myeloid diff 2 inactive and Rad54 DNA ctr 10%.
CCN(CC)CCNC(=O)c1cc2c(=O)n(C)c3ccccc3c2n1C was read as ABCB6 inh 2 105, RAD54 inh 61*, Vif inh -3, N-glyco inh 16, Myeloid diff 2 inactive and Rad54 DNA ctr -12%.
For COc1ccc(Nc2nc(NCC3CCCO3)c3ccccc3n2)c(OC)c1 (stereo unspecified) the results were ABCB6 inh 2 99, RAD54 inh inconclusive, Vif inh -7, N-glyco inh 1, Myeloid diff 2 inactive and Rad54 DNA ctr 5%.
Screening COc1ccccc1C(=O)Nc1nc2cc3c(cc2s1)OCO3 returned ABCB6 inh 2 98, RAD54 inh -2, N-glyco inh -2 and Myeloid diff 2 inactive.
O=C(O)CCCNc1cc(N2CCN(C(=O)c3ccco3)CC2)c2noc3c2c1C(=O)c1ccccc1-3 was read as ABCB6 inh 2 104, RAD54 inh -11, Vif inh 3, N-glyco inh 0 and Myeloid diff 2 inactive.
Screening CCN1CCN(c2cc(C)c3cc(NC(=S)NCCN(C)C)ccc3n2)CC1 returned ABCB6 inh 2 97, RAD54 inh 93*, Vif inh 11, N-glyco inh 0, Myeloid diff 2 inactive and Rad54 DNA ctr -9%.
CC(C)NC(=O)N(C)C[C@@H]1Oc2ccc(NC(=O)Cc3ccccc3)cc2C(=O)N([C@@H](C)CO)C[C@@H]1C was read as RAD54 inh 0.
Screening CCOC(=O)c1c(NC(C)=O)sc2c(OCC(O)CN(CC)CC)c(Br)ccc12 (stereo unspecified) returned ABCB6 inh 2 105, RAD54 inh 84*, Vif inh -11, N-glyco inh 7, Myeloid diff 2 inactive and Rad54 DNA ctr 2%.
For CCN(CC)CCNc1ccc(CO)c2oc3ccccc3c(=O)c12 the results were ABCB6 inh 2 95, RAD54 inh 80*, N-glyco inh 43*, Myeloid diff 2 active and Rad54 DNA ctr -23%.
Cc1nc2ccccc2c2oc(C(=O)N3CCC(N4CCCCC4)CC3)cc12 was read as ABCB6 inh 2 100, RAD54 inh 67*, N-glyco inh -2, Myeloid diff 2 inactive and Rad54 DNA ctr -5%.
`CCn1c(=N)c(C(=O)NC)cc2c(=O)n3cccc(C)c3nc21` gave ABCB6 inh 2 100, RAD54 inh inconclusive, Vif inh -1, N-glyco inh 6, Myeloid diff 2 inactive and Rad54 DNA ctr 0%.
Screening Cc1nc2ccc(S(=O)(=O)NCC(=O)N3CCC(N4CCCCC4)CC3)cc2s1 returned RAD54 inh -4, Vif inh 7, N-glyco inh -2 and Myeloid diff 2 inactive.
CC(=O)Nc1cc(-c2ccc(N3CCN(C)CC3)cc2)cn2c(-c3ccc(S(C)(=O)=O)cc3)cnc12 was read as ABCB6 inh 2 104, RAD54 inh 104*, Vif inh 7, N-glyco inh -4, Myeloid diff 2 inactive and Rad54 DNA ctr -5%.
`C[C@H](CO)N1C[C@H](C)[C@@H](CN(C)C(=O)Cc2ccccn2)Oc2ncc(C#CC3CCCC3)cc2C1=O` gave RAD54 inh 0.
For COC(=O)C[C@@H]1CC[C@@H]2[C@H](COc3ccc(NC(=O)NCc4ccccc4)cc3C(=O)N2C)O1 the results were RAD54 inh 7.
Screening CN1CCN(c2nc(-c3ccccn3)nc3ccccc23)CC1 returned ABCB6 inh 2 103, RAD54 inh inconclusive, Vif inh inconclusive, N-glyco inh 1, Myeloid diff 2 inactive and Rad54 DNA ctr 9%.
`CN(C)S(=O)(=O)c1ccc(Cl)c(C(=O)Nc2nc3ccccc3[nH]2)c1` gave ABCB6 inh 2 107, RAD54 inh -3, Vif inh -5, N-glyco inh -1 and Myeloid diff 2 inactive.
For COc1cccc(-c2cc(NC=O)c3ncc(-c4cccc(C(=O)NCCN(C)C)c4)n3c2)c1 the results were ABCB6 inh 2 104, RAD54 inh 81*, Vif inh -1, N-glyco inh -8, Myeloid diff 2 inactive and Rad54 DNA ctr 8%.
`COc1cc2c(C#N)c(N3CCN(C)CC3)nc(N)c2c(N)n1` gave ABCB6 inh 2 97, RAD54 inh 71*, Vif inh 1, N-glyco inh 7, Myeloid diff 2 inactive and Rad54 DNA ctr -17%.
CCOC(=O)c1c(C)n(C)c2ccc(OCC(O)CN3CCC(C)CC3)cc12 (stereo unspecified) was read as ABCB6 inh 2 98, RAD54 inh inconclusive, Vif inh 2, N-glyco inh 2, Myeloid diff 2 inactive and Rad54 DNA ctr -8%.
Screening COc1cc(OC)c2nc(C)c3c(c2c1)N(c1ccc(O)cc1)CC3 returned ABCB6 inh 2 97, RAD54 inh 51*, Vif inh 7, N-glyco inh 28*, Myeloid diff 2 inactive and Rad54 DNA ctr -3%.
`CCOc1ccccc1CNC(=O)C1CCCN(c2ncnc3c2nc2n3CCCCC2)C1` (stereo unspecified) gave ABCB6 inh 2 98, RAD54 inh -10, Vif inh 1, N-glyco inh 2 and Myeloid diff 2 inactive.
`CCN1CCN(c2nn3c(=O)c4ccccc4nc3c3ccccc23)CC1` gave ABCB6 inh 2 203, RAD54 inh 57*, N-glyco inh 12, Myeloid diff 2 inactive and Rad54 DNA ctr inactive.
`COc1ccccc1C1=NOC(Cn2c(NCCCO)nc3c2c(=O)n(C)c(=O)n3C)C1` (stereo unspecified) gave ABCB6 inh 2 98, RAD54 inh inconclusive, Vif inh 0, N-glyco inh 2, Myeloid diff 2 inactive and Rad54 DNA ctr 5%.
For CC(=O)Nc1ccc(S(=O)(=O)N2CN(c3ccc(C)cc3)c3nc4ccccc4nc32)cc1 the results were ABCB6 inh 2 92, RAD54 inh -9, Vif inh 8, N-glyco inh 0 and Myeloid diff 2 inactive.

High-throughput results as filed in PubChem BioAssay.
